# Values joined by “and” are separate entries in the source; they are usually repeats but may differ in a detail not shown here. Equal entries are not always repeated. The panel holds about 83,000 compounds, 20% with a hit somewhere; the sample as a whole holds those more often.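 How to read the values: 0–100, growth inhibition (40 = 60% inhibited); 0, no net growth; -100 to 0, cell death (-40 = 40% of starting cells died; -100 = all dead).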 Values without a mark were called inactive. Active and inactive are the calls of the source. Rule for the calls: active = growth percent below 10; inactive = the rest.
# Tested on: MDA-MB-468 breast
# Assay: NCI-60 one-dose screen, 48 h (100 = growth as untreated, 0 = no growth, -100 = all killed)
# Conditions: 10 µM unless noted
row,Compound,growth
1,CCn1c(CN2CCN(Cc3ccccc3)CC2)nc2cc(NC(=O)c3cccs3)ccc21,-86.6% (active)
2,c1ccc(C(=NNc2nc3ccccc3o2)c2ccccn2)nc1,-27.4% (active)
3,CCCCCCCCCCN1CCC(N2CCCCC2)CC1,-73.2% (active)
4,O=C(N/N=C/c1ccc[nH]1)c1[nH]c2ccc(Br)cc2c1-c1ccccc1,-0.633% (active)
5,CC[C@H](CC[C@@H](C)[C@H]1CC[C@H]2[C@@H]3CC=C4C[C@@H](O)CC[C@]4(C)[C@H]3CC[C@]12C)C(C)C,98.7% and 91.8%
6,CCOC(=O)c1nnn(-c2ccccc2)c1C1=CN(C)CCC1,120%
7,O=C1CCCN1C1CCN2CCCc3cccc1c32 (stereo unspecified),118%
8,CCCC(=O)OCC1OC(n2cnc3c(=S)nc(N)[nH]c32)C(OC(=O)CCC)C1OC(=O)CCC (stereo unspecified),47.7%
9,COC(=O)C1=C(C)NC(C)=C(C(=O)OCC(C)C)C1c1ccccc1[N+](=O)[O-] (stereo unspecified),44.7%
10,CCN(CC)CCOC(=O)c1ccc(NC(=O)Nc2cccc(Cl)c2)cc1,103%
11,Cc1cccc(/C=C/C(=O)Nc2ncc(Cc3cccc(C)c3)s2)c1,-15.3% (active)
12,CCC(=C(c1ccc(OCCCN(C)C)cc1)c1ccc(OCCCN(C)C)cc1)c1ccc(Cl)cc1,-74.4% (active)
13,CC1(C)C(=NO)C(C)(C)C1=NO,103%
14,O=C(/C=C/c1ccc(Cl)s1)c1ccc(Cl)s1,88.1% and 79.5%
15,COc1ccc(-c2ccc(-c3ccc(C(=N)N)cn3)o2)cc1,48.7%
16,CC(=O)N1N=C(c2ccc(C)cc2)CC1c1cn(-c2ccccc2)nc1-c1cccc(Nc2ccnc3cc(Cl)ccc23)c1 (stereo unspecified),9.76% (active)
17,Cc1cccc(C[C@H](NC(=O)Nc2ccc(Cl)cc2F)C(=O)N[C@@H]2C(=O)N3C[C@H](O)C[C@H]3C(=O)N3CCN(C)C[C@H]3C(=O)N[C@@H](C)C(=O)N3C[C@H](C)C[C@H]3C(=O)O[C@H]2C)c1,15.7%
18,CC(C)(C)n1cc(-c2ccnc(NCCCNS(=O)(=O)c3ccc(F)cc3)c2)c(-c2cccc(O)c2)n1,24.3%
19,O=C(Nc1ccncc1)C(=O)c1cn(S(=O)(=O)c2cccc(Cl)c2)c2ccccc12,31.2%
20,CN(CCNCc1ccccn1)CCNCc1ccccn1,-15.6% (active)
21,C=C(C)COC(=O)c1ccccc1C(=O)OCC1(C)CO1 (stereo unspecified),108%
22,Cc1ccc2nc(NC(=O)CSC(=S)N3CCN(Cc4ccccc4)CC3)sc2c1,-76.4% (active)
23,COC(=O)c1cccc(NC2=C(Cl)C(=O)c3nc(C)ccc3C2=O)c1,-71.3% (active)
24,Cc1cc(C(O)(c2ccc(Nc3ccccc3)cc2)c2ccc(Nc3ccc(S(=O)(=O)O)cc3)cc2)ccc1N (stereo unspecified),-71.3% (active)
25,N#CSCC1CC(O)(c2ccccc2)C(c2ccccc2)C(c2ccc(Cl)cc2)O1 (stereo unspecified),-58.9% (active)
26,O=C(Nc1ccc(Cl)c(C(F)(F)F)c1)Nc1ccc(-c2cccnc2)cc1N1CCC(CO)CC1,12.6%

# — PubChem BioAssay (NCI)
